# From the OligoGym collection
# Biological target: PTBP2
# Assay: pooled miR-30 sensor sort-seq; sequence = guide strand
# Settings: shRNA
# Note: reference of the scale not given here.
row,Sequence,sensor-assay potency score (higher = more potent)
1,TTGCTAACCAACAGGACTGTAT,-0.182
2,TAACCATAGTAATAGCTGCTTC,-0.782
3,TTATCTTCAATACAGCACCAAA,-1.15
4,TAGCTGTACAGTCTGATGTTTA,-0.892
5,TTCATTTAAATTGCTAACCAAC,-1.15
6,TTAACCATAGTAATAGCTGCTT,0.167
7,TGAACTAGCTAGACCAGTCTGC,0.184
8,TTTAATGTATTATCTGTCTTTA,-0.808
9,TTGGCTGTAACTACCATGCTGC,-0.376
10,TAGTTCGTCAGATCCTCTCTTC,0.267
11,TTTAGTTCTTTGTGATTCGAGT,-0.551

# Biological target: PTGDR
# Assay: as above
# Settings: shRNA
row,Sequence,sensor-assay potency score (higher = more potent)
1,TATCCTAACACACCTCTCCAAA,-1.13
2,TTTAAGACTTTTAACACTGGTT,-0.351
3,TACTGTTAAATCATACTCCTTG,0.542
4,TAAATTTCAAAAACAACTGTAT,-0.297
5,ATTAACTGGACAATTATCCTAA,0.137
6,TTAGTGGAATTGCTGCACCGGC,-1.14
7,TGTACTTACACATTGAAGGTAC,0.268
8,TTTTTATGAATGTCCATCGTAT,-0.379
9,TTGATTCCTACTGACACCCTTG,0.657
10,TCTGCTTCTTCAGAGGTCCTGT,0.273
11,TACAGTGAGTCACACACTGGTT,-0.86
12,TAGGCAGCCAGCACCACCGGGC,-0.802

# Biological target: PTGDS
# Assay: as above
# Settings: shRNA
row,Sequence,sensor-assay potency score (higher = more potent)
1,TACTGGTCGTAGTCGGTCTCCA,-0.484
2,TTGCACATGGACAACGCCGCCT,-0.424
3,TTTCTCCTTTAACTCAGCCCTG,-1.14
4,TTATTGTGCAGGATGAAGCCTG,-0.188
5,TTGGGCTGCACGGAGACCTGGG,-0.764
6,TTCTCCTTTAACTCAGCCCTGG,-0.867
7,AAGACAATGGTATCCTCTGTGA,-0.868
8,TTTTTCCTGAGGAAGGTGGAGG,-1
9,TAGTCGGTCTCCACCACTGACA,-1.34
10,TGAATTTCTCCTTTAACTCAGC,-0.751
11,TCCGGTAGCTGTAGGAGCCGAG,-0.81

# Biological target: PTGFRN
# Assay: as above
# Settings: shRNA
row,Sequence,sensor-assay potency score (higher = more potent)
1,TTTGCTAACATCCCGAACCAGT,-0.807
2,TTAACCATTAAAAAGCTGCAGT,-0.442
3,TAAAACAACGCCATCCACCCGT,-0.0584
4,TTTAGTGTAACACACTTTGTTT,-0.905
5,TTGAACATTTGTAGTGGCCTTG,-0.0806
